The panel holds about 79,000 compounds, 15% with a hit somewhere; the sample as a whole holds those more often. No stated cut-off is given here; in the data, active means growth inhibition above about 70%; inactive means the rest.
Legend:
[1] = NCI Yeast Anticancer Drug Screen. Data for the rad50 strain (AID 155);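 further: 0% = growth of vehicle-only cultures of the same strain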; details: S. cerevisiae rad50 strain growth inhibition; at 50.0 µM; active compounds read high
Procedure, shortened: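 Cells are treated with compound, grown, and their growth is then scored against vehicle-only cultures of the same repair-deficient yeast strain.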

[2] = NCI Yeast Anticancer Drug Screen. Data for the mec2-1 strain (AID 157); details: S. cerevisiae mec2-1 strain, at 50.0 µM, active compounds read high
Procedure, shortened: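 mec2-1 yeast strain, carrying an alteration in DNA damage repair or cell cycle control, was exposed to compounds; growth inhibition was measured relative to vehicle-treated controls.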

[3] = NCI Yeast Anticancer Drug Screen. Data for the sgs1 mgt1 strain (AID 161);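 further: 0% = growth of cultures given vehicle only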; details: S. cerevisiae sgs1 mgt1 strain, at 50.0 µM, active compounds read high
Procedure, shortened: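 Growth of a repair-deficient yeast mutant was monitored after compound treatment and expressed as inhibition relative to vehicle-treated cultures.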

[4] = NCI Yeast Anticancer Drug Screen. Data for the cln2 rad14 strain (AID 165);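 further: 0% = growth equal to vehicle treated cultures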; details: S. cerevisiae cln2 rad14 strain, at 50.0 µM, active compounds read high
Procedure, shortened: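 Yeast carrying cln2 and rad14 alterations (cell cycle control and DNA damage repair) were exposed to compounds. Growth inhibition was measured against vehicle-treated controls.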

[5] = NCI Yeast Anticancer Drug Screen. Data for the bub3 strain (AID 167); details: S. cerevisiae bub3 mutant strain, at 50.0 µM, active compounds read high
Procedure, shortened: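 Part of a panel of yeast mutants defective in DNA damage repair or cell cycle regulation. Each strain is grown with compound, and inhibition is calculated relative to solvent-treated cultures.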

[6] = NCI Yeast Anticancer Drug Screen. Data for the mlh1 rad18 strain (AID 175); details: S. cerevisiae mlh1 rad18 strain growth inhibition; at 50.0 µM; active compounds read high
Procedure, shortened: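 Growth inhibition of the yeast strain was measured after compound exposure and expressed relative to vehicle-treated controls. The strain carries defined defects in DNA damage repair.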

Measured: growth inhibition

O=C1COC(c2ccccc2O)=NN1CCCN1CCCC1
inactive: [1] 12.9% | [2] -23.8% | [3] 21% | [4] -3.4% | [5] 14.1% | [6] 25.3%

C/C(CC(=O)Nc1ccc(C)c(C)c1)=N\NC(N)=O
inactive: [1] -31.9% | [2] -28.6% | [3] -0.7% | [4] -5.35% | [5] -22% | [6] -24.2%

O=S(=O)(Nc1cccc(Br)c1)N1CCCCC1
inactive: [1] 23.5% | [2] 10% | [3] 23.6% | [4] 13.8% | [5] 28.6% | [6] 31.6%

NC(=O)c1cccc(F)c1
inactive: [1] 13.8% | [2] 5.3% | [3] -10% | [4] 10.2% | [5] 2.1% | [6] 14.9%

Cn1c2c(c3ccccc31)CCCC2
inactive: [1] 1.55% | [2] -14.8% | [3] 1.4% | [4] -16.8% | [5] 4.5% | [6] 5.35%

CCCCCCCCCCCCOC(=S)CCl
inactive: [1] -10.9% | [2] -10.7% | [3] 10.8% | [4] -18.9% | [5] 4.55% | [6] 14.7%

COC(=O)C(Cl)=C1CC1
inactive: [1] 5.7% | [2] 10.4% | [3] -6.95% | [4] 18.6% | [5] 6.25% | [6] -5.6%

CCCCC1(C#Cc2ccccc2)Sc2ccccc2N1C (configuration not stated)
inactive: [1] -9.9% | [2] -8.45% | [3] 9.25% | [4] -21.9% | [5] -7.9% | [6] 2.25%

CNC(=O)c1cc2nc3ccccc3c(=O)n2c2ccccc12
inactive: [1] -46.3% | [2] -54% | [3] -25.1% | [4] -20.6% | [5] -7% | [6] -31.1%

CN(C)CCCN1c2ccccc2Sc2ccc3ccccc3c21
inactive: [1] -0.35% | [2] -3.45% | [3] -43% | [4] -25.9% | [5] 8.95% | [6] 14.8%

CC(C)CCN(CCCNc1c2c(nc3ccc(Cl)cc13)CCCC2)CCC(C)C
inactive: [1] -1.65% | [2] -9.4% | [3] -7.55% | [4] -34.4% | [5] -1.25% | [6] 4.95%

O=C(ON(Cc1ccccc1)Cc1ccccc1)c1ccccc1
inactive: [1] -7.8% | [2] 1.95% | [3] 20.4% | [4] -14.8% | [5] 28.1% | [6] 10.8%

CCC1SC(N)=NC1=O (configuration not stated)
inactive: [1] 16.1% | [2] 9.65% | [3] 24.7% | [4] 20.4% | [5] 10.2% | [6] 5.55%

CN(C=O)/C=C/c1cc(O)ccc1O
inactive: [1] -0.95% | [2] -0.8% | [3] -1.6% | [4] -4.1% | [5] 7.7% | [6] 5.4%

CCCCCCCC1CCCC1=O (configuration not stated)
inactive: [1] -32.1% | [2] -53.6% | [3] -37.8% | [4] 5.7% | [5] -31.8% | [6] -0.8%

CCN(CC)CCNc1c2ccc(Cl)cc2nc2c1c(C)nn2C
inactive: [1] -7.05% | [2] 9.15% | [3] 18.9% | [4] 21% | [5] 33.1% | [6] 6.95%

CC1CC=C(C(O)C(C)C)C1 (configuration not stated)
inactive: [1] 0.2% | [2] 6.2% | [3] -2.7% | [4] -11.8% | [5] 4.15% | [6] -0.9%

CNc1nnnn1-c1ccccc1C
inactive: [1] -10.8% | [2] -3.55% | [3] -10.8% | [4] -86.5% | [5] -4.05% | [6] -8.05%

c1ccc2cc3c(cc2c1)oc1cc2ccccc2cc13
inactive: [1] -14.1% | [2] -9.05% | [3] -4.8% | [4] -6.1% | [5] -5.7% | [6] -10%

CCN(CC)C(=O)c1cncc(C(N)=O)c1
inactive: [1] 4.85% | [2] -14.7% | [3] 28% | [4] 10.8% | [5] 12.7% | [6] 14.2%

CC(C)Cc1c(N)nc(NCCCC(N)C(=O)O)[nH]c1=O (configuration not stated)
inactive: [1] 13.5% | [2] -16.9% | [3] -3.55% | [4] 13.1% | [5] 9.8% | [6] 11.8%

CCCCN(CCCC)S(=O)(=O)c1ccc(OCCOc2ccc(S(=O)(=O)N(CCCC)CCCC)cc2)cc1
inactive: [1] 10.7% | [2] -1.4% | [3] 15.2% | [4] -12.4% | [5] -5.1% | [6] 7.75%

OC(C#Cc1ccccc1)(C#Cc1ccccc1)/C=C/c1ccccc1
inactive: [1] 17.1% | [2] -5% | [3] -5.85% | [4] -7.95% | [5] -9.15% | [6] 11.5%

CCOc1c(N=Nc2cccc([N+](=O)[O-])c2)c(C)nn1C(N)=S
inactive: [1] -42.2% | [2] -34.1% | [3] -7.85% | [4] -28.9% | [5] -3.35% | [6] -16%

CNc1n[nH]c(-c2ccccc2)n1
inactive: [1] 4.85% | [2] -17.5% | [3] 11.8% | [4] 11.9% | [5] 1.15% | [6] 1.8%

CC(Cl)S(N)(=O)=O (configuration not stated)
inactive: [1] -11.7% | [2] -11.7% | [3] -19.2% | [4] -6.45% | [5] 7.45% | [6] 2.15%

CC1=C(/C=C/C(C)=C/C=C/C(C)=C/C=C/C=C(C)/C=C/C=C(C)/C=C/C=C(C)/C=C/C=C(\C)C(=O)O)C(C)(C)CCC1
inactive: [1] 3.7% | [2] 25.6% | [3] -21.8% | [4] 18.6% | [5] 7.6% | [6] -2.1%

CCCCc1c(OCC)cc2n(CC)c3ccccc3n2c1=O
inactive: [1] -8.45% | [2] -9.85% | [3] 0.8% | [4] -10.9% | [5] -45% | [6] -11.9%

COc1c(NC(=O)c2ccc([N+](=O)[O-])cc2)cccc1[N+](=O)[O-]
inactive: [1] 0.45% | [2] 14.3% | [3] 5.1% | [4] -0.2% | [5] 32.2% | [6] 20.4%

CN(C)CC1CCCCCCC1=O (configuration not stated)
inactive: [1] -6.45% | [2] 12.7% | [3] -8.55% | [4] -8.1% | [5] -8.85% | [6] 12.8%

O=S1(=O)C=CC(N/N=C\c2ccc3ccccc3n2)=C1
inactive: [1] 4.8% | [2] -11.1% | [3] -4.45% | [4] -36.8% | [5] 9.7% | [6] -7.25%

O=C1C(N=Nc2ccc([N+](=O)[O-])cc2)Sc2nc3ccccc3n21 (configuration not stated)
inactive: [1] 25.8% | [2] -39.9% | [3] 7.6% | [4] -14.5% | [5] -2.2% | [6] 12.2%

O=c1ccc2ccc(O)c(O)c2o1
inactive: [1] -10.9% | [2] -5.3% | [3] 12.9% | [4] 18.1% | [5] 30.7% | [6] 1.5%

N#CC1CCN(Cc2ccccc2)C(C#N)C1 (configuration not stated)
inactive: [1] -9.05% | [2] -2.65% | [3] -16.8% | [4] -4.8% | [5] -14.2% | [6] 3.25%

CCCCCCCCCCCCc1ccc(CS)cc1
inactive: [1] 40.9% | [2] 36.3% | [3] 54% | [4] -1.7% | [5] 51.3% | [6] 32.6%

CC1(C)OC2CC3COC(=O)C3CC2O1 (configuration not stated)
inactive: [1] 9.35% | [2] -4.85% | [3] -8.45% | [4] 1.6% | [5] 30.2% | [6] 17.9%

COC(=O)C1N=CSCC1(C)O (configuration not stated)
inactive: [1] -4.8% | [2] 15.3% | [3] -25.9% | [4] 12.5% | [5] -2.45% | [6] -16.4%

CCOC(=O)c1ccc(NC(=O)Sc2ccccc2C)cc1
inactive: [1] 5.55% | [2] 12.9% | [3] 11.3% | [4] 7.5% | [5] 28% | [6] 13.6%

COC(=O)C1(COC(C)=O)CC1
inactive: [1] -6.8% | [2] 1.55% | [3] 6% | [4] -15.6% | [5] -2.75% | [6] -3.2%

O=C(c1ccccc1)N(N=C(c1ccc([N+](=O)[O-])cc1)c1ccc([N+](=O)[O-])cc1)c1ccccc1
inactive: [1] 24.7% | [2] 15.1% | [3] -6.6% | [4] -5.9% | [5] 5% | [6] 10.6%

CN1CCN(C)c2nc3ccccc3nc21
inactive: [1] 0.2% | [2] 3% | [3] 1.8% | [4] -12.1% | [5] -6.85% | [6] -7.05%

O=C1C(=O)N(c2ccccc2Cl)C(=O)N1Cc1ccccc1
inactive: [1] 10.7% | [2] 8.45% | [3] 0.95% | [4] 13.8% | [5] 2.75% | [6] 2.1%
